The text below walks through data of PubChem BioAssay (EPA / NIEHS).

Read-out in experiment [1]: Interleukin-8 (IL8), CXCL8 (gene 3576)
Put plainly: BSK_3C_IL8: BioMAP Diversity Plus: 3C Assay for Interleukin-8 (IL8) Biomarker Activity (AID 2283020). The following applies: primary human endothelial cells (HUVEC); actives raise or lower the signal. A digest of the protocol: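 Human vascular endothelial cells (umbilical vein) in the 3C system; IL-8 level detected by ELISA at 24 h post-dose, with DMSO as baseline.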

Read-out in experiment [2]: Monokine induced gamma interferon (MIG), CXCL9 (gene 4283)
As to the kind of experiment: BSK_3C_MIG: BioMAP Diversity Plus: 3C Assay for Monokine induced gamma interferon (MIG) Biomarker Activity (AID 2283021).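 For AC50: MIG protein level measured by immunoassay in the treated endothelial cultures.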 The following applies: primary human endothelial cells (HUVEC); actives raise or lower the signal. An outline of the steps:
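After 24 h of treatment, human umbilical vein endothelial cultures (3C system) had their MIG biomarker level determined by ELISA, with DMSO serving as negative control.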

Experiment [3] addresses human Vitamin D Receptor (VDR), VDR (gene 7421) (UniProt P11473). Put plainly: ATG_VDR_TRANS: Attagene TRANS-FACTORIAL HepG2 Assay for human Vitamin D Receptor (VDR) (AID 2283022; active = hit-call score of the fitted dose curve at least 0.9, where 1 is the maximum). An outline of the steps:
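Fluorescence of labelled reporter cDNA fragments, resolved by capillary electrophoresis, gives mRNA induction after 24 h treatment of HepG2 cells carrying transfected Gal4-fusion reporter units. Activity is fitted in the positive direction with DMSO as baseline.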

A short description of experiment [4]: BSK_3C_SRB: Viability Assessment in the BioMAP Diversity Plus: 3C Assay (AID 2283023).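 Note: cells read 24 h after compound dosing; fitted both ways against DMSO so a hit may be signal rise or drop.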 The following applies: primary human endothelial cells (HUVEC). An outline of the steps: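 Cells were dosed with chemical, cultured 24 h, fixed with 10% TCA, stained with 0.1% SRB and read at 560 nm. Human umbilical vein endothelium was used; DMSO served as negative control and baseline.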

Read-out in experiment [5]: Matrix Metallopeptidase 1 (MMP1), MMP1 (gene 4312)
Put plainly: BSK_BE3C_MMP1: BioMAP Diversity Plus: BE3C Assay for Matrix Metallopeptidase 1 (MMP1) Biomarker Activity (AID 2283024). The following applies: primary human bronchial epithelial cells; actives raise or lower the signal. An outline of the steps:
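Dose cells, wait 24 h, run MMP1 ELISA; cells are human bronchial epithelial primaries. Both increases and decreases relative to DMSO counted.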

Read-out in experiment [6]: Pselectin, SELP (gene 6403)
Put plainly: BSK_4H_Pselectin: BioMAP Diversity Plus: 4H Assay for Pselectin Biomarker Activity (AID 2283026). The following applies: primary human endothelial cells (HUVEC); actives raise or lower the signal. A digest of the protocol: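 Human vascular endothelium from umbilical vein; P-selectin measured by ELISA at 24 h post-dose, with cytotoxicity checked by sulforhodamine B total-protein staining in parallel cultures (0.1% SRB after 10% TCA fixation, read at 560 nm).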

Experiment [7] is described as follows: BSK_4H_SRB: Viability Assessment in the BioMAP Diversity Plus: 4H Assay (AID 2283027).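 For AC50: curves fitted both ways versus DMSO so AC50 may be loss or gain.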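 Note: cells exposed to compound for 24 h before staining.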 The following applies: primary human endothelial cells (HUVEC). An outline of the steps: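 Human umbilical vein endothelial cells were dosed with chemical and, after 24 h, fixed with 10% TCA, stained with 0.1% sulforhodamine B, and read at 560 nm to give total protein as a cytotoxicity measure. Bidirectional fitting relative to DMSO control.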

Experiment [8] in a line: BSK_BE3C_SRB: Viability Assessment in the BioMAP Diversity Plus: BE3C Assay (AID 2283028).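 For AC50: fitted both ways so AC50 may mark signal gain or loss versus DMSO.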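 Note: measured 24 h after chemical dosing.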 The following applies: primary human bronchial epithelial cells. A digest of the protocol:
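Overt cytotoxicity was assessed as total protein in confluent human primary bronchial epithelial cultures 24 h after chemical addition, using 0.1% sulforhodamine B staining read at 560 nm.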

The nature of experiment [9]: BSK_3C_Vis: BioMAP Diversity Plus: 3C Assay for Morphology Visualization (AID 2283025).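 For AC50: light microscopy image of cell morphology used as background control; cells imaged 24 h after dosing.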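 Note: fitted both ways so gain or loss versus DMSO counts.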 The following applies: primary human endothelial cells (HUVEC). An outline of the steps:
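Endothelial cells from human umbilical vein were treated with test chemicals for 24 h and inspected by light microscopy for changes in cell conformation.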

Read-out in experiment [10]: Thrombomodulin, THBD (gene 7056)
Put plainly: BSK_3C_Thrombomodulin: BioMAP Diversity Plus: 3C Assay for Thrombomodulin Biomarker Activity (AID 2283029). The following applies: primary human endothelial cells (HUVEC); actives raise or lower the signal. An outline of the steps:
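Thrombomodulin ELISA, human primary HUVEC, 24 h post-dose; data fitted in both directions relative to DMSO.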

SMILES strings stand for the structures. Values joined by “and” are separate entries in the source; they are usually repeats but may differ in a detail not shown here. Equal entries are not always repeated. Records with an inconclusive call do not appear. Some compounds were tested as several samples or in several runs, with calls that do not always agree. Active and inactive are the calls of the source. Rule for the calls, unless noted: active = hit-call score of the fitted dose curve at least 0.9, where 1 is the maximum; inactive = score below 0.9.

Sequence of human Vitamin D Receptor (VDR), VDR (gene 7421) (P11473 whole entry, looked up, the tested form may be a part): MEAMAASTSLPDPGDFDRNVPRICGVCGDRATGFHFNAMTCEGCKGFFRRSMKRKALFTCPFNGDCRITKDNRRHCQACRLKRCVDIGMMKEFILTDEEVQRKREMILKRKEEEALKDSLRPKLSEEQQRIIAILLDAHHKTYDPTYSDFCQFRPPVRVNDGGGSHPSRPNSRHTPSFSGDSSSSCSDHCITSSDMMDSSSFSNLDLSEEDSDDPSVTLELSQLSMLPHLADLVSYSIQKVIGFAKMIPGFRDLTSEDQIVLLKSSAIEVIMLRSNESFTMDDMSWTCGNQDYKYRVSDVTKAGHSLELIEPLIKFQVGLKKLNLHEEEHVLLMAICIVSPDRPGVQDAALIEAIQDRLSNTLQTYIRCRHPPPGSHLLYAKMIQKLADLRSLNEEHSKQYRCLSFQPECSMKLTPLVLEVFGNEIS

As usually defined, the AC50 is the concentration at which the activity in the assay is half-maximal. For `c1ccc(OCCOc2ccccc2)cc1`, the result in experiment [1], in experiment [2], in experiment [3], in [4], in experiment [5] and in experiment [6] was inactive. Also, the result in experiment [7] and in experiment [8] was inactive. In addition, the AC50 in experiment [5] is 0.0654 µM (active).
Take `CC=CC(=O)C1=C(C)C=CCC1(C)C`: the result in experiment [1], in [2], in experiment [4], in [5], in experiment [9] and in experiment [6] was inactive. In addition, the outcome in experiment [7] and in experiment [8] was inactive.
As to `OCC(F)(OC(F)(F)C(F)(OC(F)(F)C(F)(F)C(F)(F)F)C(F)(F)F)C(F)(F)F` (stereo not given), the AC50 in [1] is 6.2 µM (active); in experiment [2] it was 3.71 µM (active); in experiment [4], 4.48 µM (active) and 3.3 µM (active); in [5], 2.54 µM (active); in experiment [6] it was 4.38 µM (active); in [7], 5.19 µM (active) and 3.7 µM (active). Also, the outcome in experiment [1], in experiment [2], in experiment [5], in [6] and in experiment [8] was inactive.
Take `CCCCCCCC1CCCC1=O` (stereo not given): the AC50 in experiment [1] is 25.2 µM (active); in experiment [4], 32.9 µM (active); in [5], 32.8 µM (active); in [9], 37.8 µM (active); in experiment [6], 32.8 µM (active). The result in [2], in experiment [7] and in [8] was inactive.
Regarding `COc1ccccc1NC(=O)CC(C)=O`, the outcome in experiment [1], in experiment [2], in experiment [4], in [5], in experiment [9] and in experiment [6] was inactive. Also, the outcome in experiment [7] and in experiment [8] was inactive.
For `C=C(C)C(N)=O`, the outcome in [1], in [2], in experiment [4], in experiment [5], in experiment [9] and in [6] was inactive. The result in experiment [7] and in experiment [8] was inactive.
Regarding `CCCO[Si](OCCC)(OCCC)OCCC`, the outcome in [1], in experiment [2], in [3], in [4], in [5] and in experiment [6] was inactive. In addition, the outcome in experiment [7] and in experiment [8] was inactive.
With `C=CC(=O)OCC(CO)(COC(=O)C=C)COC(=O)C=C`, the half-maximal activity concentration (AC50) in [1] is 0.303 µM (active); in [2], 0.602 µM (active); in [4] it was 0.294 µM (active); in experiment [5] it was 3.22 µM (active); in experiment [9], 0.174 µM (active); in [6], 0.341 µM (active). The concentration at half-maximal activity (AC50) is 0.566 µM (active) in [7] and 20 µM (active) in [8].
Regarding `Nc1ccc(N)c([N+](=O)[O-])c1`, the result in experiment [1], in [2], in experiment [4], in [5], in experiment [9] and in experiment [6] was inactive. In addition, the result in experiment [7] and in experiment [8] was inactive.
`CC1(C)[C@H](C=C(Cl)Cl)[C@H]1C(=O)OCc1cccc(Oc2ccccc2)c1`: the result in experiment [1], in experiment [2], in experiment [4], in [5], in experiment [9] and in experiment [6] was inactive. Further, the outcome in [7] and in experiment [8] was inactive.
For the compound `CC/C(=C(\c1ccccc1)c1ccc(OCCN(C)C)cc1)c1ccccc1`, the half-maximal activity concentration (AC50) in experiment [1] is 8.78 µM (active) and 8.48 µM (active); in experiment [2], 10.4 µM (active) and 9.73 µM (active); in experiment [4] it was 5.32 µM (active) and 6.55 µM (active); in experiment [5], 10.1 µM (active) and 12.3 µM (active); in [9], 4.76 µM (active) and 5.36 µM (active); in experiment [6] it was 7.7 µM (active) and 8.24 µM (active). Besides, the AC50 in experiment [7] was 6.19 µM (active) and 8.06 µM (active); in experiment [8], 4.81 µM (active) and 5.24 µM (active).
Turning to `O=C1OC2(c3ccc(O)cc3Oc3cc(O)ccc32)c2ccccc21`, the AC50 in experiment [1] was 20 µM (active). For the same compound, the outcome in [2], in [3], in experiment [4], in experiment [5], in experiment [9] and in experiment [6] was inactive. The result in [7] and in experiment [8] was inactive.
For the compound `C=C1CC/C=C(\C)CC[C@@H]2[C@@H]1CC2(C)C`, the half-maximal activity concentration (AC50) is 30.6 µM (active) in [1]; 36.6 µM (active) in experiment [2]; 29.8 µM (active) in [4]; 20 µM (active) in experiment [5]; 14.5 µM (active) in experiment [9]; 29.1 µM (active) in experiment [6]. The half-maximal activity concentration (AC50) in experiment [7] was 31.9 µM (active). In addition, the result in [8] was inactive.
On to `CCCCCCCCCC(=O)OCC`, for which the half-maximal activity concentration (AC50) in experiment [1] was 33.2 µM (active); in experiment [4], 32 µM (active); in [9] it was 14.1 µM (active); in experiment [6], 30.9 µM (active); in experiment [7], 31.5 µM (active). In addition, the outcome in experiment [2], in experiment [3], in experiment [5] and in [8] was inactive.
On to `CCOC(=O)C=Cc1ccccc1`, for which the result in experiment [1], in [2], in experiment [3], in experiment [4], in experiment [5] and in [9] was inactive. Moreover, the outcome in [6], in experiment [7] and in experiment [8] was inactive.
As to `O=S(=O)(O)C(F)(F)C(F)(F)OC(F)(F)C(F)(F)F`, the results for the AC50 in [1] and in experiment [5] were 5.95 µM (active) and 42.9 µM (active), respectively. For the same compound, the result in experiment [1], in experiment [2], in experiment [4], in [5], in experiment [6] and in experiment [7] was inactive. In addition, in experiment [8], the outcome was inactive.
`CC(=O)OC(C)(C)C1CC=C(C)CC1` (stereo not given): the result in [1], in [2], in [5] and in [8] was inactive. In addition, the AC50 is 31.5 µM (active) in experiment [4], 38.9 µM (active) in experiment [9], 31.2 µM (active) in experiment [6] and 31 µM (active) in [7].
Regarding `CC(=O)CCC=C(C)CCC=C(C)C`, the result in experiment [1], in experiment [2], in experiment [4], in experiment [5], in [9] and in experiment [6] was inactive. The outcome in [7] and in experiment [8] was inactive.
Regarding `O=S1(=O)CC(Cl)(Cl)C(Cl)(Cl)C1`, the AC50 in experiment [1] was 0.548 µM (active); in experiment [2], 1.34 µM (active); in experiment [4] it was 5.02 µM (active); in [5], 2.15 µM (active); in experiment [9], 20 µM (active); in [6] it was 0.194 µM (active). For the same compound, the concentration at half-maximal activity (AC50) is 0.992 µM (active) in [7] and 1.18 µM (active) in [8]. The outcome in experiment [10] was inactive.
For `c1ccc2c(c1)-c1ccc3ccc4cccc5cc-2c1c3c45`, the result in [1], in [2], in experiment [4], in experiment [5], in experiment [6] and in [7] was inactive. In addition, the outcome in [8] was inactive. Besides, in [9], the AC50 was 4.52 µM (active).
On to `OCCN1CCOCC1`, for which the result in experiment [1], in experiment [2], in experiment [4], in experiment [5], in [9] and in [6] was inactive. Further, the result in experiment [7] and in experiment [8] was inactive.
Regarding `CCCCOCCOCCO`, the outcome in experiment [1], in experiment [2], in experiment [4], in experiment [5], in experiment [9] and in experiment [6] was inactive. Moreover, the result in experiment [7] and in experiment [8] was inactive.
